# Source: PubChem
# FLuc modulator – counter-screen for miR-21 project: firefly luciferase inhibitors or activators; purified FLuc, Km substrates, luminescence inhibition; Potency, µM (highest dose often 57.5 µM), inactives show top-dose activity change, negative = inhibition, usual class: inhibitors; hit rate 6.9% among 360,000;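 note: plate controls were vehicle for no effect and reference inhibitor for full effect; nearly all actives have a fitted effect of over 55% in size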
# Target sequence (P08659 whole entry, looked up): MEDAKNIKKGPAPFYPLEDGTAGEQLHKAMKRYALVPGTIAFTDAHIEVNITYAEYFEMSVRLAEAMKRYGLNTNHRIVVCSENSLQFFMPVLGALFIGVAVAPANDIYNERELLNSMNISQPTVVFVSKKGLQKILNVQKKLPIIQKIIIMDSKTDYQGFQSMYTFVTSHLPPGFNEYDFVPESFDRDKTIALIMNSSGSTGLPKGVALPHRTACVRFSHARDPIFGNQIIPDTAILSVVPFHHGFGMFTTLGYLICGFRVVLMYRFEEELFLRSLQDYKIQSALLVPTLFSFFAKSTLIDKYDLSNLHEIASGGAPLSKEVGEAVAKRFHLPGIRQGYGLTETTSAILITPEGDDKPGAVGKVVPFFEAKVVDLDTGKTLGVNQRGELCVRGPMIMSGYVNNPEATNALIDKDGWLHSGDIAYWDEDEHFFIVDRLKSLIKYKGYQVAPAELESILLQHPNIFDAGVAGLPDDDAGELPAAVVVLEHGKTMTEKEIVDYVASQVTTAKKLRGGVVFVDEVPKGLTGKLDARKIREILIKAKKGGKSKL
#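 Biochemical qHTS of compounds, final roughly 60 µM downward over six points, against 10 nM purified firefly luciferase using Km concentrations of substrates (10 uM D-luciferin, 10 uM ATP) in Tris acetate pH 7.5 buffer; luminescence output.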
# ELG1 genotoxic – induces genotoxicity in HEK293T cells with luciferase-tagged ELG1; AID 504466; hit rate 1.3% among 330,000; HEK293T ELG1-luciferase reporter, luminescence, 16 h; Potency, µM (series often up to 46 µM), for inactives: top-dose activity change, positive = activation, actives largely listed as activators; note: % of control where 0% means no effect; nearly all actives have a fitted effect of over 60% in size
#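 ELG1-luciferase HEK293T cells, 2,000/well; compound pinned in; 16 hr, 37 °C, 5% CO2; ONE-Glo, 30 min RT; luminescence on CCD imager.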
# Rab9 promoter act – activators of Rab9 promoter; Huh7 Rab9 promoter-luciferase reporter, luminescence, 24 h; Potency, µM (highest dose often 9.22 µM), for the others: at the top dose activation, negative = inhibition, usual class: activators; hit rate 2.8% among 320,000; AID 485297; note: % of control where 0% means no effect; nearly all actives have a fitted effect of over 60% in size
#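 Rab9 promoter-driven luciferase in stably transfected Huh7 cells; 1500 cells/well rested 2 h, exposed to compound in DMSO for 24 h at 37 °C, 5% CO2. Luminescence read 10 min after adding luciferase reagent at ambient temperature.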
# SMN2 splice enh – increases expression of the SMN2 splice variant | HEK293 SMN2-luciferase splicing reporter, luminescence, 30-36 h | Potency, µM (top dose mostly 46.1 µM), inactives show top-dose activity change, positive = activation, actives largely listed as activators | hit rate 2.8% among 210,000 | AID 1458; note: % of control where 0% means no effect; nearly all actives have a fitted effect of over 55% in size
#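 HEK293 cells carry an SMN2 minigene-luciferase reporter in which exon 7 inclusion puts luciferase in frame. Cells were seeded at 2000 cells/well, attached for 10-12 hours, then exposed to compounds for 30-36 hours at 37C before ONE-Glo luminescence.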
# NPC1 prom act – NPC1 promoter activation | Huh7 NPC1 promoter luciferase reporter, 24 h | Potency, µM (highest dose often 9.22 µM), for inactives: top-dose activation, usual class: activators | hit rate 2.4% among 320,000 | AID 485313; note: % of control where 0% means no effect; nearly all actives have a fitted effect of over 60% in size
#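 Luminescence from an NPC1 promoter-driven luciferase reporter in stably transfected Huh7 cells was measured after 24 h compound treatment at 37 °C, followed by 10 min ambient incubation with luciferase detection reagent.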
# * marks the source's active call; other numbers are inactive results; ? = inconclusive; nt = no result shown; [ ] = dose if it differs, or a comment. Shown are actives, neighbours in structure and some others; about 7.5% of the full set was active somewhere. Calls come from the whole dose curve; as a rule, active = well fitted curve in the direction sought with a large enough effect; inconclusive = small, poorly fitted or top-dose-only effect, or another doubt; inactive = no such curve, though single readings can be large; an effect the other way counts as inactive or inconclusive. Potency is the fitted concentration of half-maximal effect.
SMILES,FLuc modulator,ELG1 genotoxic,Rab9 promoter act,SMN2 splice enh,NPC1 prom act
CC(O)COc1ccc(/C(=N/O)c2ccccc2)cc1 (configuration not stated),?,0.5%,-2.4%,8.1%,0.5%
COc1nc(C)ccc1-c1noc(-c2ccccn2)n1,6.01µM*,1.16µM*,0.562µM*,8.91µM*,1.26µM*
Oc1ccc(-c2nccc(-c3ccc(F)cc3)n2)cc1,13.5µM*,?,?,nt,?
CC(CCc1ccccc1)NC(=O)C(=O)Nc1ccccc1 (configuration not stated),?,?,2.82µM*,14.1µM*,3.16µM*
N/C(=N\OC(=O)CC1CCCCC1)c1cccc(Br)c1,2.69µM*,15.5%,16.2%,nt,14.0%
COc1ccc(OCC(=O)NC(=S)N2CCCc3ccccc32)cc1,26.9µM*,10µM*,-1.0%,15.2%,7.2%
Cc1cc(C(F)(F)F)c2c(N)c(C(=O)Nc3cc(C)on3)sc2n1,?,?,3.55µM*,-43.3%,?
CCOC(=O)CSc1nnc(NC(=O)c2ccc3c(c2)OCO3)s1,1.07µM*,19.3%,10.1%,nt,-5.7%
Cc1ccc(-c2cc(NC(=O)CSc3n[nH]c(N)n3)n(-c3ccccc3)n2)cc1,19µM*,-2.9%,7.1%,6.2%,2.9%
CC1(C)CC(NS(=O)(=O)OCC(Cl)(Cl)Cl)c2cc(C#N)ccc2O1 (configuration not stated),0.4%,-8.9%,-1.7%,nt,-3.0%
COc1cc2cc(C(c3nnnn3C3CCCC3)N(C)C3CCCCC3)c(=O)[nH]c2cc1OC (configuration not stated),6.8%,-2.4%,0.7%,9.9%,-4.2%
O=[N+]([O-])c1ccc(N/N=C/c2ccccc2)c(F)c1,10.7µM*,?,?,22.4µM*,?
COc1cc2ccccc2cc1C(=O)Nc1cccnc1,10.7µM*,8.2µM*,?,12.6µM*,?
COc1ccc(-c2noc(-c3ccc(Br)o3)n2)cc1OC,-7.6%,?,29.6%,23.0%,15.0%
O=C(Nc1ccccc1O)c1csc2c1CCCC2,9.53µM*,?,?,15.8µM*,?
CSc1cccc(NC(=O)N2CCc3ccc(NC(=O)c4ccccn4)cc3C2)c1,8.49µM*,-6.6%,3.98µM*,nt,2.51µM*
Nc1nc(-c2ccc3c(c2)NC(=O)CO3)cs1,-9.9%,?,2.6%,-39.1%,-0.6%
Cc1cc(C)n(-c2nc(C)nc3c2cnn3-c2ccccc2)n1,-1.8%,0.8%,-2.6%,4.6%,8.0%
COc1ccccc1CN1CCCC2(CCN(S(C)(=O)=O)CC2)C1,nt,nt,nt,-1.3%,nt
O=C(Nc1nc2cc3c(cc2s1)OCCO3)c1ccncc1,1.69µM*,?,1.58µM*,?,2.24µM*
CC(=O)Nc1ccc(S(=O)(=O)Nc2cccc(-c3ccc(N4CCC(C)CC4)nn3)c2)cc1,0.536µM*,nt,nt,nt,nt
CCOc1ccc(/C=N/OCC(=O)NCc2ccc3c(c2)OCO3)cc1OC,3.4%,1.0%,1.1%,nt,-2.3%
O=C(COC(=O)C1CCC1)NCCc1ccc(Cl)cc1Cl,0.4%,1.6%,-1.8%,nt,-0.3%
O=C(/C=C/c1ccc(-c2ccc(F)cc2)o1)N1CCCC1,13.5µM*,?,3.16µM*,nt,2.82µM*
CCOc1ccccc1N1CCN(CC(=O)N(CC(C)C)c2c(N)n(CC(C)C)c(=O)[nH]c2=O)CC1,-0.4%,-6.2%,-0.7%,9.5%,-12.5%
SMILES,FLuc modulator,ELG1 genotoxic,Rab9 promoter act,SMN2 splice enh,NPC1 prom act
CCOC(=O)c1ccc(Nc2cc(-c3ccccc3)nc(C)n2)cc1,-6.7%,nt,nt,nt,nt
Cc1c(C(=O)N2c3ccccc3CC2C)oc2ccccc12 (configuration not stated),4.78µM*,?,2.82µM*,nt,23.9%
COC1=C/C(=C/c2c(N)n3cc(C)sc3nc2=O)C=CC1=O,3.79µM*,2.3%,0.0%,-6.3%,1.8%
Clc1ccccc1Cn1nnc(-c2ccccc2)n1,21.3µM*,?,?,?,26.7%
C(=N\Nc1nc(-c2ccccc2)cs1)/c1cccs1,5.36µM*,16.4µM*,?,7.94µM*,20.9%
Cn1/c(=N\NC(=O)C2CCCCC2)sc2ccccc21,-11.1%,11.7%,?,7.3%,23.3%
CCSc1nc(N)c2c3c(sc2n1)CN(C)CC3,?,15.7%,1.3%,13.0%,10.0%
Cc1cccc(C(=O)Nc2sc3c(c2C(=O)O)CCC3)c1,16.9µM*,5.9%,25.6%,nt,?
O=C(Nc1cc(NC(=O)c2ccccc2Cl)ccc1Cl)c1ccccc1,12µM*,nt,nt,23.7%,nt
CCCCC[C@H](O)/C=C/[C@@H]1[C@H]2C/C(=C/CCCC(=O)O)C[C@H]2C[C@H]1O,nt,nt,nt,3.4%,nt
O=C(N/N=C/c1ccc(N2CCOCC2)cc1)c1cccs1,8.49µM*,?,?,11.2µM*,2.82µM*
O=C(CSc1nnc2c(Cl)cc(C(F)(F)F)cn12)Nc1ccc2c(c1)OCO2,-8.3%,2.7%,4.1%,nt,8.2%
O=C(Nc1ccc(NC(=O)c2ccccc2F)cc1)c1cccs1,-14.9%,?,3.55µM*,nt,?
COc1ccccc1OCc1ccc(C(=O)N(C)C)o1,?,17.6%,-7.9%,?,1.7%
CNc1ccc(C(=O)OCC(=O)Nc2ccnn2C(C)C)cc1[N+](=O)[O-],4.1%,2.6%,2.0%,nt,-3.5%
CCOC(=O)N1CCN(C(=O)c2ccc(NC(=O)CC)cc2)CC1,0.2%,-2.6%,5.9%,8.0%,-3.2%
CCCNC(=O)c1nc(C)c(C)nc1C(=O)Nc1cccc(Cl)c1,-0.8%,-1.0%,3.2%,14.6%,-4.9%
O=C(Cc1ccccc1)N(Cc1cccnc1)c1nc2c(F)cccc2s1,-9.0%,nt,nt,nt,nt
N/C(=N\OC(=O)CCC1CCCCC1)c1cccc([N+](=O)[O-])c1,10.7µM*,2.3%,8.7%,-2.5%,9.4%
COC(=O)COc1ccc2oc(-c3ccc(OC)cc3)cc(=O)c2c1,?,nt,nt,21.6%,nt
CC(C)c1ccc(O)c(NC(=O)c2cccnc2)c1,-8.5%,-0.6%,5.4%,-0.1%,7.4%
CC(=O)c1ccc(N(C(=O)CNC(=O)c2ccco2)C(C(=O)NCC2CCCO2)c2ccccc2)cc1 (configuration not stated),5.1%,-4.5%,-7.1%,nt,-2.2%
COc1ccc(NC(=O)CN(c2cccc(C)c2C)S(=O)(=O)c2ccccc2)cc1OC,-10.4%,nt,nt,-9.1%,nt
Cc1cc(Cl)ccc1OCc1nc(-c2ccc(O)cc2)n[nH]1,10.7µM*,-2.5%,-0.2%,10.2%,-3.4%
O=C(N/N=C/C1CCCCC1)c1cc(Cl)ccc1O,12µM*,3.5%,-7.0%,-11.2%,-3.7%
COc1cc2[nH]c(=O)n3nc(-c4ccccc4)nc3c2cc1OC,-12.6%,-5.0%,-1.8%,-0.8%,-8.2%
O=C(COC(=O)c1ccco1)Nc1ccc([N+](=O)[O-])cc1Cl,-2.9%,7.9%,-0.5%,nt,-2.4%
